This is an account of results in PMC13494018.

The target of this experiment is CD276, Q5ZPR3.

Unmarked numbers belong to inactive results. No rule for the calls is given here.

CD276, Q5ZPR3, sequence (Q5ZPR3 whole entry): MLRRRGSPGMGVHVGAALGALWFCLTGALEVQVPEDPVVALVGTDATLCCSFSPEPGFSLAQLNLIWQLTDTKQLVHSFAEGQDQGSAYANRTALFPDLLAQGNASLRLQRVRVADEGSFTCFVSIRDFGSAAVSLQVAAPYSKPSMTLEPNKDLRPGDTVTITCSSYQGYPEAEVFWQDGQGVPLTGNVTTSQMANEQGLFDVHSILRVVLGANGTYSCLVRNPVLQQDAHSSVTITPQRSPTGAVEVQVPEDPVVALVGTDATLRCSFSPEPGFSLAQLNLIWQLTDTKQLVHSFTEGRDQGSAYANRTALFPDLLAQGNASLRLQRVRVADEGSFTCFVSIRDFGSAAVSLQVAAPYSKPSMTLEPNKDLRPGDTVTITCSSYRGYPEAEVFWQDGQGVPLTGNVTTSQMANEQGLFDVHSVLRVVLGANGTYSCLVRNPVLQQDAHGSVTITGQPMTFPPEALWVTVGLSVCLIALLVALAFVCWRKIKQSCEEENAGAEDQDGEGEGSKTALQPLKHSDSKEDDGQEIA

B1: design_620_fbd04095-bef7-46a9-992d-f2cb8915922f_687_dldesign_0_cycle1_af2pred (protein)
chain: ATAAEAAALRDAGVAAANSAAAAAKAGNTTAAGELLTEAVKLAAQLAALGDEAGAAEVRAAIAASSKTIIAAQAA
Consider B1, for which the “binding in a display sort” value was “not found”.

B2: design_620_fbd04095-bef7-46a9-992d-f2cb8915922f_158_dldesign_0_cycle1_af2pred (protein)
chain: IDTQANLELAKKSFNAALAQARRFAKTDRQAALAALKSAEVYAEAAEAADPAAGEELRKKVEEARKEIEAA
Consider B2, for which the “binding in a display sort” value is “not found”.

B3: design_620_fbd04095-bef7-46a9-992d-f2cb8915922f_254_dldesign_0_cycle1_af2pred (protein)
chain: AERLRAAAERLEAAAAATPEAAEAALAEAAALAEEVAAEYPGLGQLILNTLRQAAGLSPEERARAVARQFRALADYL
Regarding B3, the “binding in a display sort” value is “not found”.

B4: design_620_fbd04095-bef7-46a9-992d-f2cb8915922f_36_dldesign_0_cycle1_af2pred (protein)
chain: AAEEALKKLKELAEKTKKVAEEAGKVNPALAPEADFLSALAEAALNYAKKNAASPDFEKIAKKQLEQIKKALERAEKLLKEAKAQAA
B4: the “binding in a display sort” value was “not found”.

B5: design_620_fbd04095-bef7-46a9-992d-f2cb8915922f_77_dldesign_0_cycle1_af2pred (protein)
chain: DAVTAQIKALGAAGVAQARADPENAVAIASRTNAQIWGLILAAGADAAASAVALEATRANAEAVRETTAAAAAAAAAAAAAAAA
In the case of B5, the “binding in a display sort” value is “not found”.

B6: design_620_fbd04095-bef7-46a9-992d-f2cb8915922f_329_dldesign_0_cycle1_af2pred (protein)
chain: SAESQAKAEELLREAFKRITELADAAAKSGTEEELAKAKKEMEEIAEKVEKEAGPGAGELARNYLKTQLAAAKAAIAAAK
In the case of B6, the “binding in a display sort” value was “not found”.

B7: design_620_fbd04095-bef7-46a9-992d-f2cb8915922f_187_dldesign_0_cycle1_af2pred (protein)
chain: GEARRQFAEDTAAAAKQAAALYAADPEKAQQVKDAADKAVAAAESGEDAQLAGLSAIKVYQALVEAQKAA
For the molecule B7, the “binding in a display sort” value was “not found”.

B8: design_619_5728adc2-0aea-404f-92dd-a4575c53f550_2492_dldesign_0_cycle1_af2pred (protein)
chain: AIADEIIALARAAAEAADPEESTRLMREAAELAVEKFPELTPEEANAVIGEFLEAAARASPEAAVIATRAAARLGAQLAA
As for B8, the “binding in a display sort” value is “not found”.

B9: design_619_5728adc2-0aea-404f-92dd-a4575c53f550_2217_dldesign_0_cycle1_af2pred (protein)
chain: DPAAALEKRTAAAMLAQAKAAVDADPALGRQRIANMEQLGKASPALAPYLLPAAEEARAYLAAKEAAAAA
Consider B9, for which the “binding in a display sort” value is “not found”.

B10: design_619_5728adc2-0aea-404f-92dd-a4575c53f550_2329_dldesign_0_cycle1_af2pred (protein)
chain: SALTKKIEEKATKLVEEAAKTTPEEARKLATEALEIAKQSPEALSALAVELLKAAAKATPEVAAVLREVAAQAMRTAIEIARA
Regarding B10, the “binding in a display sort” value was “binds (active)”.

B11: design_620_fbd04095-bef7-46a9-992d-f2cb8915922f_347_dldesign_0_cycle1_af2pred (protein)
chain: DAVAAGQALLYAAKSQGYIGKAKKAVKEGKLEEAKEYAEKAEEYAKKSEEYAKQSGDAAVQAQAKKVQEQVKKTKEEVKKAE
Take B11: the “binding in a display sort” value is “not found”.

B12: design_620_fbd04095-bef7-46a9-992d-f2cb8915922f_119_dldesign_0_cycle1_af2pred (protein)
chain: REAAAEELRRLAEEARRLGEAGTPEVRSMARMMATAMEVIARGGNVELALEALRAAAAGIANDGKFGAEMEELARRAEEAVR
Turning to B12, the “binding in a display sort” value was “not found”.

B13: design_620_fbd04095-bef7-46a9-992d-f2cb8915922f_548_dldesign_0_cycle1_af2pred (protein)
chain: MNASERVIARAEAIIAEAAALGAAHPAMAGETAAIQALARSAARMARSGEHIEDAEKAVEVAEAMLAATAARAAALAA
With B13, the “binding in a display sort” value was “not found”.

B14: design_619_5728adc2-0aea-404f-92dd-a4575c53f550_2222_dldesign_0_cycle1_af2pred (protein)
chain: MENLEKAKELLEKAEAYVKAAAASDLATAQALLGQAVAAGQEAVELLKDSPIYPEVSRKVVELIRAGLAAVAAKA
Consider B14, for which the “binding in a display sort” value is “not found”.

B15: design_620_fbd04095-bef7-46a9-992d-f2cb8915922f_328_dldesign_0_cycle1_af2pred (protein)
chain: DPKAQAQATAETLAKQAKKAATEALKLAKELGDKETAEKMKEIIKKVEELLEKAKKGTAEEAGAAALEILKLLSEARKELEKLKKKA
B15: the “binding in a display sort” value was “not found”.

B16: design_619_5728adc2-0aea-404f-92dd-a4575c53f550_2359_dldesign_0_cycle1_af2pred (protein)
chain: SQAQGELLEAVKYASKAMKLDPALAPQLQQAINLLVRAIVLLAQGDEAQAAEEAKKAAKLFEEAAKKASPEAAKELKKAAKEAEKAI
For B16, the “binding in a display sort” value was “not found”.

B17: design_620_fbd04095-bef7-46a9-992d-f2cb8915922f_592_dldesign_0_cycle1_af2pred (protein)
chain: SMAEEAARAEKAAAFREQAEAILAQAQANAADAEKLQQLGQQAVELAEEAAALGDQEAAQAALRAAAQINALLVQAQ
B17: the “binding in a display sort” value is “not found”.

B18: design_620_fbd04095-bef7-46a9-992d-f2cb8915922f_681_dldesign_0_cycle1_af2pred (protein)
chain: AAAEAAAAAAAAAAAAEAAARAARGREIMVRTVEAIVRQARASPDGLRLARIALRVAESAGDEEAIALARAALAELEAA
Take B18: the “binding in a display sort” value was “not found”.

B19: design_619_5728adc2-0aea-404f-92dd-a4575c53f550_2058_dldesign_0_cycle1_af2pred (protein)
chain: AAVAQSQLQITQNLVAWALSQLTTYGPAQGATIAKAVRDLALAAGLPEAVADELAAGAAGTAAEAKAKGAQAVALAQAAVAA
Regarding B19, the “binding in a display sort” value is “not found”.
